From paper PMC13494018 come the findings set out here.

Unmarked numbers belong to inactive results. How the calls were made is not given here.

B1: d8r1_design_ppi_793_dldesign_0_cycle1_af2pred (protein)
chain: GISPESAKKLAKQMLEDALKAAEEARKLIKEGATPEEVQKAIRGAQAAADAAEALAKVDPAVAPYAKKAKAAVEEARKLAK
B2: d8r1_design_ppi_1130_dldesign_0_cycle0_af2pred (protein)
chain: SAEEAEKAAKELIELAKKAAEDPSYIPEAAALAAKHIGTPEARTALAEAIKILMQKSPELAKQFLAAFSAALAALRAAA
B3: d8r1_design_ppi_56_dldesign_0_cycle0_af2pred (protein)
chain: EAEKALKEAAEKIKKAAKEAEKDPEKAVEYFSEALAYAMRTAIKYPEIAAALGAAAAGLAEGAREAKKDVEKGVKIAEKAAKELEKA
B4: d8r1_design_ppi_1481_dldesign_0_cycle0_af2pred (protein)
chain: SSEANDAALKEGMALASATLAQARALIAAGGAAAAAAAAALAEAAVARLRELGAKYPQRAASFAALGEALRREVARLAA
B5: d8r1_design_ppi_179_dldesign_0_cycle1_af2pred (protein)
chain: MESARNAAEGIAKAAEENPESGARLGKGAVEVLAKRDIEAAVEAARLAAELSKEAGKEEVAEVMKKLAEEAEKKL
B6: d8r1_design_ppi_86_dldesign_0_cycle1_af2pred (protein)
chain: GARAAALAAAAALNAAAAKADAAAAKAYGRAAVAAARAYFAGADGAELLALVAKVGAEDPAVAADILAIATAALAAAA
B7: d8r1_design_ppi_219_dldesign_0_cycle0_af2pred (protein)
chain: GERIKRNAEIVAATYAEVAALAAGEKEATARRAAGLLAAGAMSPEGREEYLAEALALAAEVGAEAAALVAEAAAAI
B8: d8r1_design_ppi_1130_dldesign_0_cycle1_af2pred (protein)
chain: SMEEAEKAAKEIIELAKKAAEDPSYIDELAALAAKYIGSPEAKEALAEAIKILSKKSPELAKQFLAKYSAALAALRAAA
B9: d8r1_design_ppi_623_dldesign_0_cycle1_af2pred (protein)
chain: AAAAAAADAAAAALLDAAAAAAKAAVELTPEEAAAVLGAIAAAAATALALAKDPAAKAKLLATASEVANTAAQNLSQAVRREEE
B10: d8r1_design_ppi_307_dldesign_0_cycle1_af2pred (protein)
chain: MMEEAEKIAEEAKKTADELLAQAKKGDPKPYVNQGFAELNKLLQEAAKLSPEAAEKVKEVLAEFRKQASKILDS
B11: d8r1_design_ppi_243_dldesign_0_cycle1_af2pred (protein)
chain: DQNLKGALLIGQANAYAVAAAKAAAAAGAPAAEVQAAIDKVRAMTAEAGKLSPSLASTAERVAAIEGARLAAAA
B12: d8r1_design_ppi_1244_dldesign_0_cycle1_af2pred (protein)
chain: EEEAEKERERYEKAYYFAKAAIAAASSGLPAAVAAAKAFLQKAGEEIPEFLPAAKAATTAAEITAVATKVAAYAAAKIS
B13: d8r1_design_ppi_423_dldesign_0_cycle1_af2pred (protein)
chain: DESDKNMELLTKAGAATSELVAKARADAKAAAAEGPEAVKAVAEEHSAKIKEVAEKLGKESSKSASFKGLIETATKTIKAYADAVVA
B14: d8r1_design_ppi_254_dldesign_0_cycle1_af2pred (protein)
chain: AAAQAAAAEALRKVREAFSEAIALTVKNPEEGEKKFKEAEKLAEAAVKEQKAVDPAVGAALAKQVEATVKSAKEIMELIKKAKE
B15: d8r1_design_ppi_59_dldesign_0_cycle0_af2pred (protein)
chain: MSELAEEAIKALVAAHNAAAALAALGRTAEAAALSRQASEAFGKAFKALQEGDEETAKKYLEELKAIAAKAAEAAAAAAAAAAAA
B16: d8r1_design_ppi_479_dldesign_0_cycle0_af2pred (protein)
chain: EELAKEARELAKRGIEDPEKAPEAGRKIAELAAKAVAEGDSEAAAEAVAELTRLHKANPEAGREALILMAQKIAKVAREK
B17: d8r1_design_ppi_408_dldesign_0_cycle1_af2pred (protein)
chain: ASAEAKKKALELIKKAVALTSQGLAKGDKALVKKGLEYAKKAKEEAAKSADAATLLKAVDNVEAMAKTVLDAL
B18: d8r1_design_ppi_1260_dldesign_0_cycle1_af2pred (protein)
chain: MTAEEALAEMEKLTKEMKEVSPLAGNAMEAHLNKAKELVAAVAAEDPEKAAEVAAKSYEQAKALYKAMKEMIEEEKKEKELA
B19: d8r1_design_ppi_1104_dldesign_0_cycle1_af2pred (protein)
chain: DDLLKQAQATLKQAAALAATVSLAAASDFNAAMFLMRNPKNIPQAIKYAQQGAALAAASAKAPQIKALADEAVKLMKALAKAAAA
B20: d8r1_design_ppi_987_dldesign_0_cycle0_af2pred (protein)
chain: QAVLDKANELLAKAMKLFGKLSPENYAAALAAADAAIAAAKELQKEDPELGAALLASAEALKAAIKAKAA
B21: d8r1_design_ppi_997_dldesign_0_cycle1_af2pred (protein)
chain: ALSDAQSFVKAAKAAAEKAKELAKKDPEVAAKAVETAKKLAEAAVKASPEAKPQAEEAKKLAEEAKKVVEEAKKKAA
B22: d8r1_design_ppi_307_dldesign_0_cycle0_af2pred (protein)
chain: EEARAEALAAEAAATAAALLAAARATDPRADIAAGAAALTAAAREAAALSPAAAAKVRAVIATFMAEALKLMDS
B23: d8r1_design_ppi_254_dldesign_0_cycle0_af2pred (protein)
chain: AAAKALAEAALREVGSALSEAISLTSKDPKKGEEKFKEAEALAKAKVAEMEAIDPAVGAALKAAVDALLAQTKLIMEKIKEAKK
B24: d8r1_design_ppi_789_dldesign_0_cycle1_af2pred (protein)
chain: ALEERLRAALEAARELRERGVEEGWSPGELANAVLALAKEAGLPLEAQNTLAAAAMVPGERAEILLEKAEEIV
B25: d8r1_design_ppi_384_dldesign_0_cycle1_af2pred (protein)
chain: SAKEAAAKAARNAAAAAKKADEAGFNPKVIASLAKAAGEEALVSPESVEAAEEAAKIAEKYPSKEAQEAAKYAKELAKAAKAKAA
B26: d8r1_design_ppi_669_dldesign_0_cycle1_af2pred (protein)
chain: AAAAAAANVRKVGEVSIEYVERVDAVSGANFAAGAFRGLATLLPPEVAKHAAAAAEKVRETGEKETKEALIETIRTTTAEIAALIEA
B27: d8r1_design_ppi_128_dldesign_0_cycle1_af2pred (protein)
chain: AQLEQIKAQAKKEIEEALEYAKKAKTDPSYLAKALGHLNKASQLAKQLPNAEEVKAEIDKAISAAIAGDYETVKKEAEEAIKLLEKD
B28: d8r1_design_ppi_573_dldesign_0_cycle1_af2pred (protein)
chain: SAEQAALEAKAKEAALKAWEAAKQYKKTGYQEFKDAAKEYAYAAIAYFRGDTAAGKKYRDAADKLWAKAQAIAAA
B29: d8r1_design_ppi_146_dldesign_0_cycle1_af2pred (protein)
chain: YAQKIREAAEKLKSPEKKATLNAFADIAAKLEAEAKKAAAKDPAEGAKKLTAAKNLAAGALKLAEAKKEEE
B30: d8r1_design_ppi_1215_dldesign_0_cycle1_af2pred (protein)
chain: AEEVGRMALTAAEAGERIALEKVKDPATAAEGAALAKVAADALKAAAEKVPEVAERLNKAATELYKKVADAA
B31: d8r1_design_ppi_1041_dldesign_0_cycle1_af2pred (protein)
chain: MEEKEEEEAKKAAKAAVDAATKVAEKAAKASTPEVAKKLTAAAKGLKGATELLAKINPKNAAAFAKAAAERFTKIAEKAVKDAA
B32: d8r1_design_ppi_684_dldesign_0_cycle1_af2pred (protein)
chain: AAAEEAEEKKYAMAKAAGAAASEIAKIDPALGRKVAIAAGEALSVDLETSYKILTDTLTEVAETGSPEAAAEAQKALDAVEAAYKA
B33: d8r1_design_ppi_713_dldesign_0_cycle0_af2pred (protein)
chain: DEFLAEANAAAAATSPANAAALNAAFAAALAQSDVGEGIKTLAAAADALAAASTPADAANIGKATSYFIAYLSS
B34: d8r1_design_ppi_499_dldesign_0_cycle0_af2pred (protein)
chain: GMARSLQRAAENTAARAAEYLRDPAKAEIGRNALAAAAALTEKAAAEAGLSPEEAAAAAAATRAATLAAAA
B35: d8r1_design_ppi_128_dldesign_0_cycle0_af2pred (protein)
chain: EELEKLKEEAKKEIKEALEYTEKAKEDPDYLAKALGHLNKARQLAAKLPSAEEVKKEIDKMISAAMAGDVEKAKEYAEKAIKLLEKD
B36: d8r1_design_ppi_855_dldesign_0_cycle1_af2pred (protein)
chain: GTGKNLIKVLETSAEKTAALAAELAPDPAAATALADAFEASAKGFAAIAKELGTEAEVKPAAEKAIKKVRDALDKALAAAAA
B37: d8r1_design_ppi_23_dldesign_0_cycle1_af2pred (protein)
chain: DAEEKKKLAKKMEEMAKKVAAAGKAVPAVKAEADATAKALKAMAKLALEGSLEDAKSLLKAGEAAAKRVLEKAKAAAAAAA
B38: d8r1_design_ppi_167_dldesign_0_cycle0_af2pred (protein)
chain: SSEERYAEAAKLLAETAAKAAALIAKNPAVAEAAKEMQRYAARAAAALVAGDEEKAKEYKKKMEEALAKAEALVA

The target of the assay is PDL1, Q9NZQ7.
Chain of PDL1, Q9NZQ7 (Q9NZQ7 whole entry): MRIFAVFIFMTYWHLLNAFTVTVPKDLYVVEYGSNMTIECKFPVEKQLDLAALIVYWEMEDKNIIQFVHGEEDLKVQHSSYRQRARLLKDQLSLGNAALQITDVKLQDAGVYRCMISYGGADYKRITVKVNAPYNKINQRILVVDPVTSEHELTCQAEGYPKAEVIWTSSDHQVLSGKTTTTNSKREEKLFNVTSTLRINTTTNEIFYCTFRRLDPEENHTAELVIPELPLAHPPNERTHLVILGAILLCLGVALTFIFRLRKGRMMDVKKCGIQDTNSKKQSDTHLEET
Regarding B1, the “binding in a display sort” value was “not found”.

For the molecule B2, the “binding in a display sort” value is “not found”.

As to B3, the “binding in a display sort” value is “not found”.

For B4, the “binding in a display sort” value is “not found”.

As to B5, the “binding in a display sort” value is “not found”.

With B6, the “binding in a display sort” value was “not found”.

For the molecule B7, the “binding in a display sort” value was “not found”.

With B8, the “binding in a display sort” value is “not found”.

For B9, the “binding in a display sort” value was “not found”.

As to B10, the “binding in a display sort” value was “not found”.

For the molecule B11, the “binding in a display sort” value is “not found”.

As for B12, the “binding in a display sort” value is “not found”.

Take B13: the “binding in a display sort” value was “not found”.

For B14, the “binding in a display sort” value was “not found”.

B15: the “binding in a display sort” value is “not found”.

Regarding B16, the “binding in a display sort” value is “not found”.

As for B17, the “binding in a display sort” value is “not found”.

On to B18, for which the “binding in a display sort” value is “not found”.

Regarding B19, the “binding in a display sort” value is “not found”.

With B20, the “binding in a display sort” value was “not found”.

B21: the “binding in a display sort” value was “not found”.

For the molecule B22, the “binding in a display sort” value was “not found”.

As to B23, the “binding in a display sort” value is “not found”.

On to B24, for which the “binding in a display sort” value was “not found”.

For the molecule B25, the “binding in a display sort” value was “not found”.

B26: the “binding in a display sort” value is “not found”.

As to B27, the “binding in a display sort” value was “not found”.

On to B28, for which the “binding in a display sort” value was “binds (active)”.

In the case of B29, the “binding in a display sort” value was “not found”.

For B30, the “binding in a display sort” value is “not found”.

Consider B31, for which the “binding in a display sort” value is “not found”.

Regarding B32, the “binding in a display sort” value is “not found”.

As for B33, the “binding in a display sort” value was “not found”.

Take B34: the “binding in a display sort” value is “not found”.

Take B35: the “binding in a display sort” value is “not found”.

As to B36, the “binding in a display sort” value was “not found”.

On to B37, for which the “binding in a display sort” value is “not found”.

As to B38, the “binding in a display sort” value is “not found”.
